{
  "source": "PubChem BioAssay AID1671190",
  "about": "(National Center for Advancing Translational Sciences (NCATS), 2021)",
  "note": "Hit rate of the full screen: of about 580,000 compounds, about 6,100 (1.1%) were called active. Entries that show only a call come without a potency. Another 15% or so got no clear call; they are omitted. The call rests on the fitted dose curve; in most records, active means well fitted inhibition curve with a large enough effect; inconclusive means small, poorly fitted or top-dose-only effect, or another doubt; inactive means no such curve, though single readings can be large or run the other way. For the sample, actives were picked, then their nearest neighbours and some compounds at random. Potency means the concentration at half of the fitted maximal effect.",
  "data": [
    {"biological_target": "Polyunsaturated fatty acid lipoxygenase ALOX12 (Homo sapiens) (UniProt P18054)", "sequence (P18054 whole entry, looked up)": "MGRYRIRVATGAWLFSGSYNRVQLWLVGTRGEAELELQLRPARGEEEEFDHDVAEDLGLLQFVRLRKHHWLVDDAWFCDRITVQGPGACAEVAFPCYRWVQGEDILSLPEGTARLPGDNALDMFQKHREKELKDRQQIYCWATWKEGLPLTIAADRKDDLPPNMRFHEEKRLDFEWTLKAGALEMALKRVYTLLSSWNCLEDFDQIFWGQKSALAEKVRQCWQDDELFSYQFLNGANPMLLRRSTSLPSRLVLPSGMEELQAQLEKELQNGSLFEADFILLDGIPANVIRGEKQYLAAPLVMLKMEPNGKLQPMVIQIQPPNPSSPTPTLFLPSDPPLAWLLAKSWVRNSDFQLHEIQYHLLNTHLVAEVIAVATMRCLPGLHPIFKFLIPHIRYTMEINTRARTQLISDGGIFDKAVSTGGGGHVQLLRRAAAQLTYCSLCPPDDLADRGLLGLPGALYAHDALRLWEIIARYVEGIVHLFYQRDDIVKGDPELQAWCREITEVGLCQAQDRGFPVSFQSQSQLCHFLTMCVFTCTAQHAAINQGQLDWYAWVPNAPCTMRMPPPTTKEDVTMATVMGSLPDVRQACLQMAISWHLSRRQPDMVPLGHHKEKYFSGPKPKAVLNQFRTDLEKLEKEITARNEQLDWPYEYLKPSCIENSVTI", "assay": "Primary qHTS assay for inhibitors of human arachidonate 12S-lipoxygenase (ALOX12): Round 2", "details": "purified 12hLO, xylenol orange hydroperoxide absorbance; series mostly up to 108 µM", "outline": "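Purified human 12hLO (150 nM final) in 25 mM Hepes, 0.01% Triton X-100, pH 7.0 was preincubated 15 min at room temperature with compound. Then 40 uM arachidonic acid was added, 30 min. Hydroperoxide was read by Fe-XO absorbance ratio 573/405 nm.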", "values": [
      {"molecule": "COc1ccc(C(=O)COC(=O)c2ccc3c(c2)OCCO3)cc1", "Potency": "inactive"},
      {"molecule": "Cc1cccc(C(=O)Nc2cccc(-c3nn4c(C)nnc4s3)c2)c1", "Potency": "inactive"},
      {"molecule": "COCC(=O)N1CCC(c2nc(C3CCOCC3)n[nH]2)CC1", "Potency": "inactive"},
      {"molecule": "c1cc(CN2CCc3c(sc4ncnc(N5CCOCC5)c34)C2)ccn1", "Potency": "inactive"},
      {"molecule": "C[C@H](NC(=O)Cc1n[nH]c(=O)c2ccccc12)C(=O)N1CCN(c2ccccc2)CC1", "Potency": "inactive"},
      {"molecule": "Cc1cc(O)c(NC(=O)c2ccc(C)c([N+](=O)[O-])c2)cc1C", "Potency": "inactive"},
      {"molecule": "Cc1oc2cc(OCC(=O)N3CCCCCC3)ccc2c(=O)c1-c1ccc(Cl)cc1", "Potency": "inactive"},
      {"molecule": "O=C(CSc1nc(-c2ccc(F)cc2)cs1)NC1CCCCC1", "Potency": "inactive"},
      {"molecule": "O=C(O)c1cc(-c2ccc3ccccc3n2)nc2ccc3ccccc3c12", "Potency": "inactive"},
      {"molecule": "COc1ccc(C)cc1NC(=O)NC(C(=O)N1CCc2ccccc21)C(C)C", "note": "(configuration not stated)", "Potency": "inactive"},
      {"molecule": "CCCCOc1cc(O)c2c(=O)cc(-c3ccccc3)oc2c1", "Potency": "inactive"},
      {"molecule": "COCC1CN(Cc2cn(C)c3ccc(OC)cc23)CC12CCNCC2", "note": "(configuration not stated)", "Potency": "inactive"},
      {"molecule": "CN1CCCN(S(=O)(=O)c2ccc3c(c2)CCC3)c2ccccc21", "Potency": "inactive"},
      {"molecule": "Cc1occc(=O)c1OCc1noc(C(=O)NCc2ccc(Cl)cc2)n1", "Potency": "inactive"},
      {"molecule": "Cc1scc(-c2ccccc2)[n+]1C", "Potency": "17.8 µM (active)"},
      {"molecule": "O=C(Nc1ccc(Cl)cc1)c1csc(C(O)c2cccc(C(F)(F)F)c2)n1", "note": "(configuration not stated)", "Potency": "22.4 µM (active)"},
      {"molecule": "Cc1cc(C)c(NS(=O)(=O)c2ccc(S(=O)(=O)N3CCCC3)cc2)c(C(=O)O)c1", "Potency": "39.8 µM (active)"},
      {"molecule": "Cc1ccsc1C(=O)NC1CCN(c2cnn(Cc3ccccc3)c(=O)c2)CC1", "Potency": "inactive"},
      {"molecule": "CCN(CC)CCC(=O)Nc1c(C(=O)OC)[nH]c2ccccc12", "Potency": "inactive"},
      {"molecule": "COc1ccc(Nc2nc(-c3cccc(OC)c3OC)no2)cc1", "Potency": "inactive"},
      {"molecule": "CCOc1ccc2[nH]c(=O)c(CN(CCCO)C(C)=O)cc2c1", "Potency": "inactive"},
      {"molecule": "CC(C)c1noc(-c2cn(C3CCN(C(=O)COc4ccc(F)cc4)CC3)nn2)n1", "Potency": "inactive"},
      {"molecule": "O=C(COc1ccc(F)cc1Cl)Nc1ncn[nH]1", "Potency": "inactive"},
      {"molecule": "CCOC(=O)CSc1ncn(-c2nc(NC(C)(C)C)nc(N(C)C)n2)n1", "Potency": "inactive"},
      {"molecule": "COc1ccc(Cl)cc1NC(=O)CCc1ncc(-c2ccc(C)cc2)o1", "Potency": "inactive"},
      {"molecule": "O=C(O)c1ccc(Nc2nc(-c3ccc4ccccc4c3)cs2)cc1O", "Potency": "31.6 µM (active)"},
      {"molecule": "O=C(O)C(c1ccccc1)N1C(=O)/C(=C\\c2ccc(-c3cccc(Cl)c3)o2)SC1=S", "note": "(configuration not stated)", "Potency": "2 µM (active)"},
      {"molecule": "CC(C)Cn1nc(C(=O)Nc2ccc3nc(N4CCOCC4)sc3c2)c2ccccc2c1=O", "Potency": "inactive"},
      {"molecule": "COc1ccc(-c2nc3ccncc3[nH]2)cc1", "Potency": "inactive"},
      {"molecule": "CCc1ccc(C(=O)Nc2ccc(Cl)cc2)cc1S(=O)(=O)N1CCOCC1", "Potency": "inactive"},
      {"molecule": "Cn1c(=O)c2c(nc(Cl)n2CC(=O)N(C2CCCC2)C2CCS(=O)(=O)C2)n(C)c1=O", "note": "(configuration not stated)", "Potency": "inactive"},
      {"molecule": "Cc1cc(S(=O)(=O)N2CCCC2c2nnc3ccccn23)ccc1Br", "note": "(configuration not stated)", "Potency": "inactive"},
      {"molecule": "COc1ccc(NC(=O)ON=C2c3ccccc3-c3ccccc32)cc1", "Potency": "inactive"},
      {"molecule": "Cc1nn2c(c1-c1ccnn1C(C)C)N(CC1CCOCC1)CCC2", "Potency": "12.6 µM (active)"},
      {"molecule": "CCS(=O)(=O)N(C)CCCNC(=O)c1cn(C)c2ccccc12", "Potency": "inactive"},
      {"molecule": "Cc1ccc(C(NC(=O)Cc2cccs2)C(=O)Nc2ccc3c(c2)OCO3)cc1", "note": "(configuration not stated)", "Potency": "inactive"},
      {"molecule": "C=CCSc1nc2c(c(=O)[nH]c(=O)n2C)n1CCCCC", "Potency": "inactive"},
      {"molecule": "NCCC(=O)Nc1ccccn1", "Potency": "inactive"},
      {"molecule": "COCCNC(=O)COc1cc(O)c2c(=O)cc(-c3ccccc3)oc2c1", "Potency": "inactive"},
      {"molecule": "CCn1ncc(N2CCC(NC(=O)c3ccc(OC(C)C)cc3)CC2)cc1=O", "Potency": "inactive"},
      {"molecule": "CC(C)c1ccc(C2/C(=C(\\O)c3ccc4c(c3)OCCO4)C(=O)C(=O)N2c2nccs2)cc1", "note": "(configuration not stated)", "Potency": "0.794 µM (active)"},
      {"molecule": "O=C(NCCc1ccc(Cl)cc1)C1CCCN1C(=O)NCc1ccccc1", "note": "(configuration not stated)", "Potency": "inactive"},
      {"molecule": "Cc1cccc2c1NC(=O)C21CC(=O)Nc2c1cnn2C(C)(C)C", "note": "(configuration not stated)", "Potency": "inactive"},
      {"molecule": "C/C(=N\\NC(=S)NCc1ccccc1)c1ccc(Cl)cc1", "Potency": "31.6 µM (active)"},
      {"molecule": "COc1ccc(CCNC(=O)c2sc(NC(C)C)nc2C)cc1", "Potency": "inactive"},
      {"molecule": "CCOC(=O)c1c(NC(=O)c2c(-c3ccccc3)noc2C)sc2c1CCC2", "Potency": "inactive"},
      {"molecule": "Cc1ccc([S+](=O)([O-])N2CCC3(CC2)CC(=O)N(c2ccccc2)c2ccccc2O3)cc1", "Potency": "inactive"},
      {"molecule": "Cc1cc(C(C)(C)C)ccc1OC(=O)c1ccc(C#N)cc1", "Potency": "inactive"},
      {"molecule": "N#CC1=C(N)OC2=C(C(=O)CCC2)C1c1ccc(-c2ccc(Cl)cc2Cl)o1", "note": "(configuration not stated)", "Potency": "28.2 µM (active)"},
      {"molecule": "COCC1CN(C(C)=O)CC12CCN(C(=O)c1n[nH]c(=O)c3ccccc13)CC2", "note": "(configuration not stated)", "Potency": "inactive"},
      {"molecule": "COc1ccc(CCc2nnc(NS(=O)(=O)Cc3ccccc3)s2)cc1", "Potency": "inactive"},
      {"molecule": "Cc1[nH]c2ccccc2c1C(=O)CSc1nnc(CC(C)c2ccccc2)o1", "note": "(configuration not stated)", "Potency": "inactive"},
      {"molecule": "Cn1c(-c2sccc2OCc2cccc(C(F)(F)F)c2)n[nH]c1=S", "Potency": "28.2 µM (active)"},
      {"molecule": "O=C(CSCc1ccc(Cl)cc1)N1CCCCC1", "Potency": "inactive"},
      {"molecule": "Cc1ccccc1CN1CCCn2nc(C)c(-c3cccnc3N3CCOCC3)c21", "Potency": "28.2 µM (active)"},
      {"molecule": "COc1ccc(NC(C)=O)cc1NC(=O)CCn1cnc2c1c(=O)n(C)c(=O)n2C", "Potency": "inactive"},
      {"molecule": "CSCCC(=O)NCc1ccccc1F", "Potency": "inactive"},
      {"molecule": "CC(=O)N1CCN(C(C(=O)O)c2cn(CCC(=O)O)c3cc(Br)ccc23)CC1", "note": "(configuration not stated)", "Potency": "inactive"},
      {"molecule": "COc1ccc(C(=O)/C=C/c2cccc(OC(=O)C3CC3)c2)cc1", "Potency": "inactive"},
      {"molecule": "CCN(CC)CCCNC(=O)c1ccc2c(=O)n(Cc3ccc4c(c3)OCO4)c(=S)[nH]c2c1", "Potency": "39.8 µM (active)"},
      {"molecule": "CC(Sc1cc(F)ccc1F)C(=O)Nc1ccnn1C(C)C", "note": "(configuration not stated)", "Potency": "inactive"},
      {"molecule": "Cc1cc2oc(C(=O)Nc3ccc(S(=O)(=O)N4CCCC(C)C4)cc3)cc(=O)c2cc1C", "note": "(configuration not stated)", "Potency": "inactive"},
      {"molecule": "Cc1ccc(C(=O)N2CCC(c3nn(-c4ccccc4)c(=O)[nH]3)CC2)cc1", "Potency": "inactive"},
      {"molecule": "Cc1ccc2nc(COc3cccc(NC(=O)c4cccc(Cl)c4)c3)cc(=O)n2c1", "Potency": "inactive"},
      {"molecule": "CC1CCN(CCCNC(=O)c2cc(=O)c3ccccc3o2)CC1", "Potency": "inactive"},
      {"molecule": "CSCC(NS(=O)(=O)c1ccc(C)cc1)C(=O)O", "note": "(configuration not stated)", "Potency": "inactive"},
      {"molecule": "CC(=O)c1ccc(NC(=O)[C@@]2(CC(=O)O)CC(c3ccc(Br)cc3)=NO2)cc1", "Potency": "44.7 µM (active)"}
    ]}
  ]
}
